Data reported in the supplement of paper PMC13380429.
Unmarked numbers belong to inactive results.

Test system: Vero E6 infected with SARS-CoV-2
Assay: inhibition of SARS-CoV-2 cytopathic effect; higher = more antiviral protection, active = above 15
Conditions: 48 h

CC1(C)OC[C@H](NC(=O)Nc2ccc(Br)cc2Br)[C@H](c2ccccc2)O1
inhibition of SARS-CoV-2 cytopathic effect (1 nM): -1.15% | inhibition of SARS-CoV-2 cytopathic effect (8.33 nM): 0.87% | inhibition of SARS-CoV-2 cytopathic effect (100 nM): -2.04% | inhibition of SARS-CoV-2 cytopathic effect (833.33 nM): -3.68% | inhibition of SARS-CoV-2 cytopathic effect (10000 nM): -5.84%

O=C(Cn1ccnc1[N+](=O)[O-])NCc1ccccc1 [benznidazole]
inhibition of SARS-CoV-2 cytopathic effect (1 nM): -0.15% | inhibition of SARS-CoV-2 cytopathic effect (8.33 nM): -0.69% | inhibition of SARS-CoV-2 cytopathic effect (100 nM): -2.08% | inhibition of SARS-CoV-2 cytopathic effect (833.33 nM): -0.42% | inhibition of SARS-CoV-2 cytopathic effect (10000 nM): 0.58%

COc1cc(C)c(/C=C/C(C)=C/C=C/C(C)=C/C(=O)O)c(C)c1C [acitretin]
inhibition of SARS-CoV-2 cytopathic effect (1 nM): 0.15% | inhibition of SARS-CoV-2 cytopathic effect (8.33 nM): -1.89% | inhibition of SARS-CoV-2 cytopathic effect (100 nM): 0.02% | inhibition of SARS-CoV-2 cytopathic effect (833.33 nM): -0.64% | inhibition of SARS-CoV-2 cytopathic effect (10000 nM): -0.58%

C[C@@]1(F)[C@H](O)[C@@H](CO)O[C@H]1n1ccc(N)nc1=O
inhibition of SARS-CoV-2 cytopathic effect (1 nM): 0.11% | inhibition of SARS-CoV-2 cytopathic effect (8.33 nM): -0.83% | inhibition of SARS-CoV-2 cytopathic effect (100 nM): -0.8% | inhibition of SARS-CoV-2 cytopathic effect (833.33 nM): 1.12% | inhibition of SARS-CoV-2 cytopathic effect (10000 nM): 0.26%

FC(F)(F)c1ccc(/C=C/c2nc(COc3ccc(CCCCn4ccnn4)cc3)co2)cc1 [mubritinib]
inhibition of SARS-CoV-2 cytopathic effect (1 nM): 2.13% | inhibition of SARS-CoV-2 cytopathic effect (8.33 nM): 1.62% | inhibition of SARS-CoV-2 cytopathic effect (100 nM): 2.58% | inhibition of SARS-CoV-2 cytopathic effect (833.33 nM): 3.2% | inhibition of SARS-CoV-2 cytopathic effect (10000 nM): 1.47%

O=C(Oc1ccc([N+](=O)[O-])cc1)N1CCN(Cc2cccc(Oc3ccccc3)c2)CC1
inhibition of SARS-CoV-2 cytopathic effect (1 nM): -1.56% | inhibition of SARS-CoV-2 cytopathic effect (8.33 nM): -2.22% | inhibition of SARS-CoV-2 cytopathic effect (100 nM): -1.22% | inhibition of SARS-CoV-2 cytopathic effect (833.33 nM): -1.53% | inhibition of SARS-CoV-2 cytopathic effect (10000 nM): 1.51%

CC(=O)c1cc2c(o1)C(=O)c1ccccc1C2=O [napabucasin]
inhibition of SARS-CoV-2 cytopathic effect (1 nM): 0.24% | inhibition of SARS-CoV-2 cytopathic effect (8.33 nM): 1.91% | inhibition of SARS-CoV-2 cytopathic effect (100 nM): 1.42% | inhibition of SARS-CoV-2 cytopathic effect (833.33 nM): 7.16% | inhibition of SARS-CoV-2 cytopathic effect (10000 nM): -36.6%

O=C(O)c1cc2cccc([N+](=O)[O-])c2[nH]1
inhibition of SARS-CoV-2 cytopathic effect (1 nM): -1.29% | inhibition of SARS-CoV-2 cytopathic effect (8.33 nM): 0.14% | inhibition of SARS-CoV-2 cytopathic effect (100 nM): -0.8% | inhibition of SARS-CoV-2 cytopathic effect (833.33 nM): 0.27% | inhibition of SARS-CoV-2 cytopathic effect (10000 nM): 1.27%

COc1ccc2nc3c(c(N)c2c1)CCCC3 [7-methoxytacrine]
inhibition of SARS-CoV-2 cytopathic effect (1 nM): 0.9% | inhibition of SARS-CoV-2 cytopathic effect (8.33 nM): 2.7% | inhibition of SARS-CoV-2 cytopathic effect (100 nM): 0.06% | inhibition of SARS-CoV-2 cytopathic effect (833.33 nM): 4.86% | inhibition of SARS-CoV-2 cytopathic effect (10000 nM): 4.52%

Cc1cc(Oc2ccc3nc(COc4ccc(CC5SC(=O)NC5=O)cc4)n(C)c3c2)cc(C)c1N (stereo not given) [efatutazone]
inhibition of SARS-CoV-2 cytopathic effect (1 nM): -0.56% | inhibition of SARS-CoV-2 cytopathic effect (8.33 nM): 2.28% | inhibition of SARS-CoV-2 cytopathic effect (100 nM): 0.7% | inhibition of SARS-CoV-2 cytopathic effect (833.33 nM): 0.08% | inhibition of SARS-CoV-2 cytopathic effect (10000 nM): -0.83%

CCOC(=O)CNC(=O)[C@@H]1CCCN1C(=O)Cc1ccccc1
inhibition of SARS-CoV-2 cytopathic effect (1 nM): 0.67% | inhibition of SARS-CoV-2 cytopathic effect (8.33 nM): -0.95% | inhibition of SARS-CoV-2 cytopathic effect (100 nM): 3.29% | inhibition of SARS-CoV-2 cytopathic effect (833.33 nM): 2.08% | inhibition of SARS-CoV-2 cytopathic effect (10000 nM): 1.46%

O=C1NC(=O)C(c2cnc3ccccn23)=C1c1cn2c3c(cc(F)cc13)CN(C(=O)N1CCCCC1)CC2
inhibition of SARS-CoV-2 cytopathic effect (1 nM): 0.79% | inhibition of SARS-CoV-2 cytopathic effect (8.33 nM): 7.15% | inhibition of SARS-CoV-2 cytopathic effect (100 nM): 14.4% | inhibition of SARS-CoV-2 cytopathic effect (833.33 nM): 16% (active) | inhibition of SARS-CoV-2 cytopathic effect (10000 nM): 14.8%

O=c1[nH]cnc2c1cnn2[C@@H]1O[C@H](CO)[C@@H](O)[C@H]1O [allopurinol-riboside]
inhibition of SARS-CoV-2 cytopathic effect (1 nM): 0.99% | inhibition of SARS-CoV-2 cytopathic effect (8.33 nM): 0.92% | inhibition of SARS-CoV-2 cytopathic effect (100 nM): 2.88% | inhibition of SARS-CoV-2 cytopathic effect (833.33 nM): 0.52% | inhibition of SARS-CoV-2 cytopathic effect (10000 nM): 1.75%

CC(C)c1nc(CN(C)C(=O)N[C@H](C(=O)N[C@@H](Cc2ccccc2)C[C@H](O)[C@H](Cc2ccccc2)NC(=O)OCc2cncs2)C(C)C)cs1 [Ritonavir]
inhibition of SARS-CoV-2 cytopathic effect (1 nM): 0.39% | inhibition of SARS-CoV-2 cytopathic effect (8.33 nM): 1.47% | inhibition of SARS-CoV-2 cytopathic effect (100 nM): 0.46% | inhibition of SARS-CoV-2 cytopathic effect (833.33 nM): 1.28% | inhibition of SARS-CoV-2 cytopathic effect (10000 nM): -1.6%

CCCCCCCCCCCCC/C=C/[C@@H](O)[C@@H](N)CO[P@](=O)(O)OCC[N+](C)(C)C [sphingosylphosphorylcholine]
inhibition of SARS-CoV-2 cytopathic effect (1 nM): -0.9% | inhibition of SARS-CoV-2 cytopathic effect (8.33 nM): -2.99% | inhibition of SARS-CoV-2 cytopathic effect (100 nM): 3.74% | inhibition of SARS-CoV-2 cytopathic effect (833.33 nM): -2.02% | inhibition of SARS-CoV-2 cytopathic effect (10000 nM): 3.54%

COc1ccc(S(=O)(=O)Nc2nc(-c3cccc([N+](=O)[O-])c3)cs2)cc1OC
inhibition of SARS-CoV-2 cytopathic effect (1 nM): 2.08% | inhibition of SARS-CoV-2 cytopathic effect (8.33 nM): 4.04% | inhibition of SARS-CoV-2 cytopathic effect (100 nM): 7.06% | inhibition of SARS-CoV-2 cytopathic effect (833.33 nM): 0.79% | inhibition of SARS-CoV-2 cytopathic effect (10000 nM): -3.82%

CC(=O)NNC(=O)N1Cc2ccccc2Oc2ccc(Cl)cc21
inhibition of SARS-CoV-2 cytopathic effect (1 nM): -0.04% | inhibition of SARS-CoV-2 cytopathic effect (8.33 nM): 1.22% | inhibition of SARS-CoV-2 cytopathic effect (100 nM): -0.93% | inhibition of SARS-CoV-2 cytopathic effect (833.33 nM): -0.99% | inhibition of SARS-CoV-2 cytopathic effect (10000 nM): -2.14%

C/C(=C\c1csc(C)n1)[C@@H]1C[C@@H]2O[C@]2(C)CCC[C@H](C)[C@H](O)[C@@H](C)C(=O)C(C)(C)[C@@H](O)CC(=O)N1 [ixabepilone]
inhibition of SARS-CoV-2 cytopathic effect (1 nM): -3.63% | inhibition of SARS-CoV-2 cytopathic effect (8.33 nM): 0.38% | inhibition of SARS-CoV-2 cytopathic effect (100 nM): -5.48% | inhibition of SARS-CoV-2 cytopathic effect (833.33 nM): -6.58% | inhibition of SARS-CoV-2 cytopathic effect (10000 nM): -2.57%

CC(=O)OCC1=C(C(=O)O)N2C(=O)[C@@H](NC(=O)CS/C(=N/C(C)C)NC(C)C)[C@H]2SC1 [cefathiamidine]
inhibition of SARS-CoV-2 cytopathic effect (1 nM): -0.52% | inhibition of SARS-CoV-2 cytopathic effect (8.33 nM): -0.04% | inhibition of SARS-CoV-2 cytopathic effect (100 nM): 1.14% | inhibition of SARS-CoV-2 cytopathic effect (833.33 nM): 0.34% | inhibition of SARS-CoV-2 cytopathic effect (10000 nM): 0.26%
